A selection: hits, their analogues and other compounds. The true share with any hit is near 2.4%.
PTHR1 agonist – activates the human parathyroid hormone receptor PTHR1 | HEK293 GP2 PTHR1 cells, GloSensor cAMP luminescence, 1 h | hit rate 0.075% among 410,000 | Potency, µM (doses to about 115 µM), hits mostly activators | AID 743266; note: nearly all actives have a fitted effect of over 55% in size
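HEK-293-derived GP2 cells expressing PTHR1 and a GloSensor cAMP reporter, 3,000/well, plated overnight, given luciferin plus IBMX (each 0.5 mM as added) for 1 h at 37 °C, then compound for 1 h at 37 °C. Luminescence was read after 15 min at room temperature.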
TRHR ag – agonists of human TRH receptor. P34981. TRHR cells, calcium flux fluo-8, FDSS agonist mode. activation, % at 2 µM. hit rate 0.18% among 360,000. AID 493084; in the data active = activation above about 30%
Target sequence (P34981 whole entry, looked up): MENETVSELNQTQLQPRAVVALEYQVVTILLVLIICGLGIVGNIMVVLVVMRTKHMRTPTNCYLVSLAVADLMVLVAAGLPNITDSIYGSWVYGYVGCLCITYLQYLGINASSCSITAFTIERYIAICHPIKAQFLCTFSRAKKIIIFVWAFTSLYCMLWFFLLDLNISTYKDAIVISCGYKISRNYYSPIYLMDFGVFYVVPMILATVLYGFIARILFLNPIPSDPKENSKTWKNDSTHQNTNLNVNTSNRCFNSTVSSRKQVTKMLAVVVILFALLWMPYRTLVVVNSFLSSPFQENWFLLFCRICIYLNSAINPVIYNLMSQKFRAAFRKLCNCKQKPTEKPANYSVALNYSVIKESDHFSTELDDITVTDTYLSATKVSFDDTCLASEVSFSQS
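TRHR-expressing cells, plated overnight in medium with 10% serum, were loaded with fluo-8 calcium dye at room temperature. After a 10 s baseline, library compound was pin-added and calcium release was recorded kinetically (ex 480/em 530) as agonist response.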
GLP-1R inv ag – GLP-1 receptor (human) inverse agonism; HEK293 GLP-1R CRE-luciferase, luminescence, 24 h; GLP-1R form is constitutively active; Potency, µM (highest dose often 38.3 µM), actives largely listed as inhibitors; hit rate 1.6% among 410,000; AID 624417; note: nearly all actives have a fitted effect of over 55% in size
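Inverse agonists were sought by their lowering of basal cAMP reporter luciferase output in HEK293 cells stably carrying constitutively active human GLP-1R, after 24 h compound treatment.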
GLP-1R agonist – GLP-1 receptor (human) agonism; hit rate 0.007% among 380,000; HEK293 GLP-1R CRE-luciferase, luminescence, 4-6 h; cells express a hypersensitive GLP-1R form; AID 624172; Potency, µM (series often up to 45.6 µM), usual class: activators
HEK293 tox – cytotoxicity in counter-screen for GLP-1R inverse agonists. HEK293 cAMP-luciferase reporter cells, luminescence, 24 h. Potency, µM (doses to about 38.3 µM), usual class: inhibitors. hit rate 0.13% among 410,000;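 note: loss of luciferase light is scored as toxicity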
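Quantitative HTS format, 1536 wells, 200 cells/uL seeded. Compounds: 23 nL, 24 h, 37 °C. Detection: luciferase reagent, luminescence at 12 min RT; decreased signal taken as cytotoxic.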
TRHR enhancer – allosterically enhances the human TRH receptor; TRHR cells, fluo-8 calcium fluorescence, EC20 TRH enhancement; hit rate 0.66% among 360,000; enhancement, % at 2 µM; in the data active = enhancement above about 30%
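Enhancer read-out: after compound pinning and an initial kinetic agonist-mode read, an EC20 of TRH (10 nM final) was injected and fluo-8 calcium signal (Ex 480/Em 530) followed at 1 s/cycle for 100 cycles in TRHR-expressing cells.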
Each line names hits and unclear results; the compound was inactive in the other large screens. Unless noted, calls come from the whole dose curve; as a rule, active = well fitted curve in the direction sought with a large enough effect; inconclusive = small, poorly fitted or top-dose-only effect, or another doubt; inactive = no such curve, though single readings can be large; an effect the other way counts as inactive or inconclusive.

CCOC(=O)c1cc2c(N)c(C(=O)c3ccc(Br)cc3)sc2[nH]c1=O	TRHR enhancer 35
C/C(=N\NC(=O)c1n[nH]c2c1CCC2)c1ccco1	GLP-1R inv ag 1.78µM
Cc1ccc(S(=O)(=O)n2nc(OC(=O)c3cccc(F)c3)cc2N)cc1	none
CN(C)c1ccc(/C=C/C(O)=C2/C(=O)N(C)C3(C)CC2c2ccccc2O3)cc1 (stereo not given)	TRHR ag 32.0 (no result: PTHR1 agonist, GLP-1R inv ag, GLP-1R agonist, HEK293 tox)
COc1cccc(C2=NOC(C(=O)NCc3cccs3)C2)c1 (stereo not given)	GLP-1R inv ag inconclusive, HEK293 tox inconclusive
Cc1ccccc1Oc1cc(-n2ncc(Cl)c(Cl)c2=O)ncn1	GLP-1R inv ag inconclusive, HEK293 tox 3.2µM
CCOc1ccc(/C=C/C(O)=C2/C(=O)N(C)C3(C)CC2c2ccccc2O3)cc1OC (stereo not given)	GLP-1R inv ag 3.16µM
Cn1cc(-c2cc3n(n2)CCC(=O)N3CC(=O)O)c2ccccc21	TRHR enhancer 43.4 (no result: GLP-1R agonist)
O=C1c2ccccc2NC(c2ccc(Cl)cc2Cl)N1Cc1ccccc1 (stereo not given)	GLP-1R inv ag 7.08µM
CCOc1ccccc1OCCCC(=O)ON=C(N)c1ccccc1	GLP-1R inv ag inconclusive
COc1ccccc1NS(=O)(=O)c1ccc(-c2cc(C)no2)s1	GLP-1R inv ag inconclusive
CCCSc1cc(N2CCN(C)CC2)nc(-c2ccc(OC)cc2)n1	PTHR1 agonist inconclusive, GLP-1R inv ag 8.9µM
COc1ccc2oc(=O)c(C(=O)NCCc3c(C)[nH]c4c(C)cccc34)cc2c1	GLP-1R inv ag inconclusive, TRHR enhancer 50.6
COCCN1CCN(c2cc(-c3ccccc3)nc3cc(-c4cccc(F)c4)nn23)CC1	GLP-1R inv ag 7.94µM
Cc1ccc(-c2nc(NCCCN(C)C)c3ccccc3n2)cc1	GLP-1R inv ag 10µM (no result: TRHR ag, TRHR enhancer)
CC(C)C(=O)NC(=S)Nc1ccc(S(=O)(=O)N2CCCC2)cc1	none
CN(CC(=O)Nc1ccc(F)cc1)C(=O)COc1ccc(C(=O)c2ccccc2)cc1	GLP-1R inv ag 10µM
COc1ccccc1/C=C/C(=O)Oc1cccc2cccnc12	GLP-1R inv ag 4.47µM, HEK293 tox inconclusive
Cc1ccc(S(=O)(=O)NCCCCCC(=O)NC(C)(C)CO)cc1	none
CCOC(=O)N1CCN(CC(=O)Nc2sc(CC)cc2C(=O)c2ccc(OC)cc2)CC1	GLP-1R inv ag 5.62µM
COc1cc(N(C)C)c([N+](=O)[O-])cc1C(=O)NC(C)CNc1ccc([N+](=O)[O-])cc1Cl (stereo not given)	none
O=C(CN1C(=O)NC(c2ccccc2)(c2ccccc2)C1=O)NC1CCCC1	none
O=C(c1ccc(Cl)c(S(=O)(=O)N2CCc3ccccc32)c1)N1CCN(c2ccccc2O)CC1	GLP-1R inv ag inconclusive (no result: TRHR ag, TRHR enhancer)
COc1ccc2c(c1)C1=C(CC2)C(c2ccc(C)cc2)NC(=S)N1 (stereo not given)	GLP-1R inv ag inconclusive, HEK293 tox inconclusive
COc1ccc(NC(=O)N2CCN(c3cccc(C(F)(F)F)c3)CC2)cc1	PTHR1 agonist inconclusive
CCc1ccc(N2CCn3c2nc2c3c(=O)n(CCc3ccccc3)c(=O)n2C)cc1	PTHR1 agonist 50.1µM (no result: GLP-1R agonist)
Cc1csc(NC(=O)c2c(-c3c(F)cccc3Cl)noc2C)n1	GLP-1R inv ag inconclusive
Cc1csc(NC(=O)c2ccccc2)n1	none
COc1ccc(N(CC(=O)NC2CC3CCC2C3)S(=O)(=O)c2ccc(C)cc2)cc1 (stereo not given)	GLP-1R inv ag 10µM
CC(C)c1ccccc1NC(=O)Nc1nc(C(N)Cc2ccc(C(F)(F)F)cc2)cs1 (stereo not given)	GLP-1R inv ag 13µM, HEK293 tox inconclusive (no result: TRHR ag, TRHR enhancer)
Cc1ccc(C(=O)NCC2(c3ccccc3)CCCC2)cc1	GLP-1R inv ag 2.5µM
Cc1ccc(S(=O)(=O)CC(=O)N(CCCN2CCOCC2)c2nc3c(F)cccc3s2)cc1	none
COc1ccccc1N(C(=O)CCl)c1cn(C(C)=O)c2ccccc12	GLP-1R inv ag 3.2µM, HEK293 tox inconclusive
Cc1ccc(Cn2c(C(=O)O)c(CNCc3ccc(OC(C)C)cc3)c3ccc(C)cc32)cc1	GLP-1R inv ag 13µM, HEK293 tox inconclusive
Cc1ccc(-n2nc3c(c2NC(=O)c2ccc4c(c2)OCO4)CS(=O)C3)cc1 (stereo not given)	none
CCCCOc1ccccc1Cn1c(=O)oc2ccccc21	GLP-1R inv ag 5.6µM
COc1ccc(OCC(O)Cn2ccnc2C)cc1 (stereo not given)	PTHR1 agonist 10µM
COc1cccc(NC(=O)Cc2nnc(SCC(=O)NC(C)c3ccccc3)n2C)c1 (stereo not given)	none
CC(C)Cc1ccc(CN2CCCC(NC(=O)c3ccnn3C)C2)cc1 (stereo not given)	GLP-1R inv ag inconclusive
COc1ccc(NC(=O)N2CCCc3cccc(C)c32)cc1	GLP-1R inv ag inconclusive
CC(=O)NC(=S)Nc1ccc(S(=O)(=O)N2CCOCC2)cc1	TRHR enhancer 31.9
c1ccc(-c2nnc(NC3=NCCC3)o2)cc1	GLP-1R inv ag inconclusive
CCCCCc1ccc(OCCOCCn2c[n+](C)c3ccccc32)c(CCCCC)c1	GLP-1R inv ag inconclusive, HEK293 tox inconclusive
CCCCCCSc1nnc(-c2cnn(-c3ccccc3)c2-n2cccc2)n1C	GLP-1R inv ag 4.47µM, HEK293 tox inconclusive
Cc1noc(NS(=O)(=O)c2ccc(NC(=O)/C=C/c3ccc(Cl)cc3Cl)cc2)c1C	none (no result: TRHR ag, TRHR enhancer)
O=C(CSc1ccccc1F)NNC(=O)c1ccncc1	none
Cc1ccccc1OCC(=O)Nc1nnc(SCc2cc(=O)n3cccc(C)c3n2)s1	none (no result: GLP-1R agonist)
C[C@@H]1CCCCO[C@H](CN(C)Cc2ccc3c(c2)OCO3)[C@H](C)CN([C@@H](C)CO)C(=O)c2cc(NC(=O)c3ccccc3)ccc2O1	GLP-1R inv ag inconclusive (no result: TRHR ag, TRHR enhancer)
CCc1cc2c(COC(=O)c3cccc(NS(C)(=O)=O)c3)cc(=O)oc2cc1O	GLP-1R inv ag 3.98µM
S=C(c1ccc(-c2ccc(Cl)cc2Cl)o1)N1CCCC1	none
O=C(Nc1ccccc1Cl)c1cc(C2CCCCN2S(=O)(=O)c2ccccc2)on1 (stereo not given)	GLP-1R inv ag inconclusive (no result: TRHR ag, TRHR enhancer)
COc1cc(OC)cc(-c2cc3nc(C)c(CCC(=O)Nc4ccc(F)c(Cl)c4)c(C)n3n2)c1	PTHR1 agonist inconclusive (no result: GLP-1R agonist)
CCC(C)N(C)Cc1cccc(C2(O)CCN(S(=O)(=O)c3ccc(F)c(C)c3)CC2)c1 (stereo not given)	GLP-1R inv ag 2.51µM, HEK293 tox inconclusive
CN1CCN(C2Cc3cc(Cl)ccc3Sc3cc(F)ccc32)CC1 (stereo not given)	GLP-1R inv ag 5µM, HEK293 tox inconclusive (no result: TRHR ag, TRHR enhancer)
CCCCN(C(=O)C1CC(=O)N(CCc2ccc(OC)c(OC)c2)C1)c1c(N)n(CCCC)c(=O)[nH]c1=O (stereo not given)	TRHR enhancer 30
COc1ccc(C(=O)NC2CCCN(Cc3ccc(Cl)cc3)C2)c(OC)c1 (stereo not given)	GLP-1R inv ag 7.9µM

From PubChem BioAssay
